Experimental data: PubChem BioAssay (Tox21)
Unmarked numbers belong to inactive results. Inconclusive results are not listed. Where a call stands in place of a potency, no number is given. Active and inactive are the calls of the source. Unless noted, the call rests on the fitted dose curve; in most records, active means well fitted curve in the direction sought with a large enough effect in the repeat runs; inconclusive means weak or mixed curves; inactive means no such curve, though single readings can be large; an effect the other way counts as inactive or inconclusive.

Key:
[1] = molecular target: Estrogen receptor beta (Homo sapiens) (UniProt Q92731); assay: qHTS assay to identify small molecule agonists of the estrogen receptor beta (ER-beta) signaling pathway (AID 1259377; active means well fitted activation curve with a large enough effect in the signal ratio in the repeat runs, not every such curve was filed as active; the % refers to the signal ratio)
Method in brief: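 HEK293T ER-beta-UAS-bla; 2% charcoal-stripped FBS; cells pre-incubated 6 hr, compound 16 hr, 37C/5% CO2; LiveBLAzer B/G FRET substrate 2 h RT; fluorescence intensity read.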

[2] = molecular target: Estrogen receptor beta (Homo sapiens) (UniProt Q92731); assay: qHTS assay to identify small molecule antagonists of the estrogen receptor beta (ER-beta) signaling pathway (AID 1259378; active means well fitted inhibition curve with a large enough effect in the signal ratio in the repeat runs, not every such curve was filed as active; the % refers to the signal ratio; further: potency means the concentration at half of the fitted maximal effect)
Method in brief: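 Antagonist mode: compounds added to beta-lactamase reporter HEK293T ER-beta-UAS cells stimulated with E2 (1nM final), 16 hr at 37C. LiveBLAzer B/G FRET substrate, 2 hours room temperature, fluorescence read-out.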

[3] = qHTS assay to identify small molecule agonists of the androgen receptor (AR) signaling pathway in the presence of an antagonist - cell viability counter screen (AID 1259379);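 further: MDA-kb2 human breast cancer cells carrying an MMTV luciferase reporter; series mostly up to about 92 µM; nearly all actives have a fitted effect of over 25% in size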
Method in brief: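 Cells: MDA-kb2 (MMTV-luc, AR and GR elements), 3,000/well, 5 hr settle. Added: nilutamide 3.0uM final, then compounds (15 conc.). Incubation: 16 hr, 37C, no CO2. Read-out: CellTiter-Fluor, 1 hr, fluorescence.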

[4] = qHTS assay to identify small molecule agonists of the estrogen receptor beta (ER-beta) signaling pathway - cell viability counter screen (AID 1259380); further: nearly all actives have a fitted effect of over 30% in size; further: potency means the concentration at half of the fitted maximal effect
Method in brief: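 HEK293T ER-beta-UAS-bla; 2% CS-FBS; 6 hr pre-plate, 16 hr cpd at 37C/5% CO2; LiveBLAzer read first, then CellTiter-Glo 30 min RT, luminescence.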

[5] = qHTS assay to identify small molecule antagonists of the estrogen receptor beta (ER-beta) signaling pathway - cell viability counter screen (AID 1259382);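 further: HEK293T cells carrying ER-beta-UAS-bla reporter stimulated with estradiol; series mostly up to about 92 µM; nearly all actives have a fitted effect of over 55% in size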
Method in brief: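 Cells: ER-beta-UAS-bla HEK293T, 2,000/well, 2% CS-FBS, 6 hr settle. Cpd + E2 (1nM final), 16 hr, 37C/5% CO2. Bla FRET substrate 2 hr RT, then CellTiter-Glo 30 min RT, luminescence.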

[6] = qHTS assay to identify small molecule agonists or antagonists of the thyroid stimulating hormone receptor (TSHR) signaling pathway - wild type cell line counter screen (AID 1259384; calls by dose curve)
Method in brief: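 Counter screen in untransfected Hek293: compounds (15-point titration, triplicate) plus phosphodiesterase inhibitor Ro20-1724 added after 18 h plating; 30 min RT. Intracellular cAMP via competitive d2/cryptate immunoassay, 1 h incubation.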

[7] = molecular target: Thyrotropin receptor (Homo sapiens) (UniProt P16473); assay: qHTS assay to identify small molecule antagonists of the thyroid stimulating hormone receptor (TSHR) signaling pathway (AID 1259385; calls by dose curve; further: nearly all actives have a fitted effect of over 20% in size)
Method in brief: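 Antagonist mode: compound-treated TSHR-expressing HEK293 cells were stimulated with 1.5 ng/mL TSH (final) in presence of Ro20-1724 for 30 min at RT. HTRF cAMP detection after 1 h; each compound tested at 15 concentrations, triplicate.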

[8] = qHTS assay to identify small molecule agonists of the estrogen receptor alpha (ER-alpha) signaling pathway in the presence of an antagonist - cell viability counter screen (AID 1259386);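 further: series mostly up to about 92 µM; cells exposed to compounds for 22 h at 37 °C before the viability read; nearly all actives have a fitted effect of over 30% in size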
Method in brief: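 VM7Luc4E2, stripped-serum pre-culture 5 d; 24hr plating; +ICI-182,780 10.0nM final; cpds 15 conc, 22hr, 37C/5% CO2; CellTiter-Fluor added at 21hr, fluorescence 1hr later.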

[9] = molecular target: Progesterone receptor (Homo sapiens) (UniProt P06401); assay: qHTS assay to identify small molecule agonists of the progesterone receptor (PR) signaling pathway (AID 1346784; calls by dose curve; further: nearly all actives have a fitted effect of over 30% in size)
Method in brief: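 Beta-lactamase reporter read-out: after 16 hr compound treatment at 37C and a further 2 hr at room temperature with LiveBLAzer B/G FRET substrate, fluorescence was measured in PR-UAS-bla HEK 293T cells grown in 2% charcoal-stripped serum.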

[10] = molecular target: Progesterone receptor (Homo sapiens) (UniProt P06401); assay: qHTS assay to identify small molecule antagonists of the progesterone receptor (PR) signaling pathway (AID 1346795; active means well fitted inhibition curve with a large enough effect in the signal ratio in the repeat runs, not every such curve was filed as active; the % refers to the signal ratio; further: potency means the concentration at half of the fitted maximal effect)
Method in brief: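 Read-out is fluorescence from the LiveBLAzer B/G FRET substrate, cleaved by a UAS-controlled beta-lactamase in PR-UAS-bla HEK293T cells after 16 hr exposure to compound plus 1 nM promegestone (final), followed by 2 hr at room temperature.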

[11] = qHTS assay to identify small molecule antagonists of the progesterone receptor (PR) signaling pathway - cell viability counter screen (AID 1346798);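 further: HEK293T PR-UAS-bla cells stimulated with the agonist R5020; series mostly up to about 92 µM; nearly all actives have a fitted effect of over 50% in size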
Method in brief: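 HEK293T PR-UAS-bla, 2% charcoal-stripped FBS; 4 hr pre-plate; cpd + R5020, 16 h 37C; LiveBLAzer read first; then CellTiter-Glo 30 min RT, luminescence.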

[12] = qHTS assay to identify small molecule agonists of the progesterone receptor (PR) signaling pathway - cell viability counter screen (AID 1346799; calls by dose curve; further: nearly all actives have a fitted effect of over 45% in size)
Method in brief: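 Luminescence from CellTiter-Glo, added after the beta-lactamase FRET read in the same wells, gave cytotoxicity in PR-UAS-bla HEK293T cells treated with compounds for 16 hr at 37C.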

[13] = qHTS assay to identify small molecule antagonists of the TGF-beta/Smad signaling pathway - cell viability counter screen (AID 1346824); further: nearly all actives have a fitted effect of over 50% in size
Method in brief: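 Cytotoxicity counter-screen run in the same wells as the beta-lactamase Smad reporter read: CellTiter-Glo luminescence after 30 min at room temperature. HEK 293T SBE-bla cells had 5 hr compound exposure at 37 C with TGF-beta1 (0.25 ng/mL stock).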

[14] = qHTS assay to identify small molecule agonists of the TGF-beta/Smad signaling pathway - cell viability counter screen (AID 1346829); further: top concentration of the series differs between compounds; nearly all actives have a fitted effect of over 45% in size
Method in brief: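 In parallel with the Smad reporter read, viability of HEK 293T cells stably carrying SBE-bla is quantified by ATP luminescence following 5 hr compound treatment.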

[15] = qHTS assay to identify small molecule agonists of the TGF-beta/Smad signaling pathway (AID 1346859; active means well fitted activation curve with a large enough effect in the signal ratio in the repeat runs, not every such curve was filed as active; the % refers to the signal ratio; further: series mostly up to about 77 µM)
Method in brief: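 SBE-bla HEK 293T, 4,000 cells/well, plated o/n; cpd in DMSO, 5 hr, 37 C/5% CO2; B/G FRET substrate 2 hr RT; ex 405, em 460/530 nm.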

[16] = molecular target: Thyrotropin-releasing hormone receptor (Homo sapiens) (UniProt P34981); assay: qHTS assay to identify small molecule antagonists of the thyrotropin-releasing hormone receptor (TRHR) signaling pathway (AID 1346877; active means well fitted inhibition curve with a large enough effect in the repeat runs, not every such curve was filed as active; further: series mostly up to about 51 µM)
Method in brief: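 Intracellular calcium fluorescence, read kinetically every second over 3 min, reports TRH-evoked signalling in HEK293 cells carrying TRHR. Test compounds were added 5 min ahead of a 1 nM TRH challenge.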

[17] = molecular target: Thyrotropin-releasing hormone receptor (Homo sapiens) (UniProt P34981); assay: qHTS assay to identify small molecule agonists of the thyrotropin-releasing hormone receptor (TRHR) signaling pathway (AID 1346891; calls by dose curve; further: series mostly up to about 58 µM)
Method in brief: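 Intracellular calcium rise, read as fluorescence every second for 3 min, served as the agonist signal in dye-loaded HEK293 cells expressing TRHR; each compound ran at 15 concentrations in triplicate.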

[18] = Human pregnane X receptor (PXR) small molecule agonists, qHTS cell viability counter screen (AID 1346977); further: nearly all actives have a fitted effect of over 50% in size
Method in brief: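 PXR-Luc HepG2, 2,000 cells/well, 5% charcoal-stripped FBS; 5hr settle; cpd 24hr, 37C/5% CO2; CellTiter-Fluor at 23hr, read 1hr later (fluorescence).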

[19] = molecular target: Estrogen receptor (Homo sapiens) (UniProt P03372); assay: qHTS assay to identify small molecule agonists of the estrogen receptor alpha (ER-alpha) signaling pathway in the presence of an antagonist (AID 1259383; calls by dose curve; further: top concentration of the series differs between compounds; nearly all actives have a fitted effect of over 15% in size)
Method in brief: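 VM7Luc4E2, endog. ER-alpha + 4×ERE-luc; charcoal-stripped FBS, phenol red-free, 5 d; 24hr plating; +10.0nM ICI-182,780 (final); cpds 15 conc, 22hr, 37C/5% CO2; ONE-Glo luminescence.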

Sequence of Thyrotropin-releasing hormone receptor (Homo sapiens) (P34981 whole entry, looked up): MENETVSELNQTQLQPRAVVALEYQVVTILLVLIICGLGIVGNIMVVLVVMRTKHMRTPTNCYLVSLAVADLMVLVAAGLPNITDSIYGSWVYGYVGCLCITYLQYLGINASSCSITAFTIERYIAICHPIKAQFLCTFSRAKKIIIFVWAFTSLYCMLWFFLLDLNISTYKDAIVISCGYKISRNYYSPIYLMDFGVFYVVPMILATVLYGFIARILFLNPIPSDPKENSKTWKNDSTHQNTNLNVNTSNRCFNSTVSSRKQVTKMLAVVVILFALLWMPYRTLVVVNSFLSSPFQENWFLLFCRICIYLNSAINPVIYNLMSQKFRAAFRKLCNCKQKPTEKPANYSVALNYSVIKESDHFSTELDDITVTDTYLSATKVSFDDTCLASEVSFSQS
Sequence of Progesterone receptor (Homo sapiens) (P06401 whole entry, looked up): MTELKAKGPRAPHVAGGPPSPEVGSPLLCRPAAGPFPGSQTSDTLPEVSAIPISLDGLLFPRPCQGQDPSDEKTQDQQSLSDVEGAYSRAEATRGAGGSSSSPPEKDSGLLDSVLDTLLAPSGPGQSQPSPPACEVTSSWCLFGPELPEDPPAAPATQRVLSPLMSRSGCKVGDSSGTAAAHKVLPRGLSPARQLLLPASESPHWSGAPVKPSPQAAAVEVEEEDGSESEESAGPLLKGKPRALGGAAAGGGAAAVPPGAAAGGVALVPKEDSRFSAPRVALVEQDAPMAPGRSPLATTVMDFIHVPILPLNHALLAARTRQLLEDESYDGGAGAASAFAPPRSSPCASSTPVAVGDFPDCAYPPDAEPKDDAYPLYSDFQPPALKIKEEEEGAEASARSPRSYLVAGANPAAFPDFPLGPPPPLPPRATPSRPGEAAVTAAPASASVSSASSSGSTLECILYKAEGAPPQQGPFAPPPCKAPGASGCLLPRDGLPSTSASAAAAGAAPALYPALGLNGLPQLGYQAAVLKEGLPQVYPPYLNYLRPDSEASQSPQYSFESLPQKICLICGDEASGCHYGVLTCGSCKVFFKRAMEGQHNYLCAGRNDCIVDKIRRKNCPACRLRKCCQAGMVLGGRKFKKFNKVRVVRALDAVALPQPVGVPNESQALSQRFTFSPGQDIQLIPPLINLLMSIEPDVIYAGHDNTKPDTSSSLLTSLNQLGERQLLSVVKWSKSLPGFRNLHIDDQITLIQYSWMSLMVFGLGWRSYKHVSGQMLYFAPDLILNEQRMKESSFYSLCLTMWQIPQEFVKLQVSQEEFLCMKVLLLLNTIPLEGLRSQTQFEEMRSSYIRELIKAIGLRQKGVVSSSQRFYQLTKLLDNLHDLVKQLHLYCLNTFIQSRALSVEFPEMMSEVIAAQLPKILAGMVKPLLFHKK
Sequence of Estrogen receptor beta (Homo sapiens) (Q92731 whole entry, looked up): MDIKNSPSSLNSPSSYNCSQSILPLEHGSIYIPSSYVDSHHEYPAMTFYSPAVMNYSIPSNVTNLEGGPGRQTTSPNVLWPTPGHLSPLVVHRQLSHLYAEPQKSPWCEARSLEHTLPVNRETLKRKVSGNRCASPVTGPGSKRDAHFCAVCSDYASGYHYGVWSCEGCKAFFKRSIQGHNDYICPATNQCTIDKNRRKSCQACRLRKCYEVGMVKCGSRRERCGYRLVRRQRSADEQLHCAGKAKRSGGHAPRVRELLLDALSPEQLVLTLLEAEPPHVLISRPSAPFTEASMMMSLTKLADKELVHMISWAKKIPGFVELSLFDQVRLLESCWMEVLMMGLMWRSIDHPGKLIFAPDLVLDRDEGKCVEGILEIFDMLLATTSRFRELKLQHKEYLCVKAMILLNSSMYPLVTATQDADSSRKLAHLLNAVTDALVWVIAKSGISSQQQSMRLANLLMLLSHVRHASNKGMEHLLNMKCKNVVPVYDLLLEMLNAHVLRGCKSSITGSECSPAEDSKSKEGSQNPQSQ
Sequence of Thyrotropin receptor (Homo sapiens) (P16473 whole entry, looked up): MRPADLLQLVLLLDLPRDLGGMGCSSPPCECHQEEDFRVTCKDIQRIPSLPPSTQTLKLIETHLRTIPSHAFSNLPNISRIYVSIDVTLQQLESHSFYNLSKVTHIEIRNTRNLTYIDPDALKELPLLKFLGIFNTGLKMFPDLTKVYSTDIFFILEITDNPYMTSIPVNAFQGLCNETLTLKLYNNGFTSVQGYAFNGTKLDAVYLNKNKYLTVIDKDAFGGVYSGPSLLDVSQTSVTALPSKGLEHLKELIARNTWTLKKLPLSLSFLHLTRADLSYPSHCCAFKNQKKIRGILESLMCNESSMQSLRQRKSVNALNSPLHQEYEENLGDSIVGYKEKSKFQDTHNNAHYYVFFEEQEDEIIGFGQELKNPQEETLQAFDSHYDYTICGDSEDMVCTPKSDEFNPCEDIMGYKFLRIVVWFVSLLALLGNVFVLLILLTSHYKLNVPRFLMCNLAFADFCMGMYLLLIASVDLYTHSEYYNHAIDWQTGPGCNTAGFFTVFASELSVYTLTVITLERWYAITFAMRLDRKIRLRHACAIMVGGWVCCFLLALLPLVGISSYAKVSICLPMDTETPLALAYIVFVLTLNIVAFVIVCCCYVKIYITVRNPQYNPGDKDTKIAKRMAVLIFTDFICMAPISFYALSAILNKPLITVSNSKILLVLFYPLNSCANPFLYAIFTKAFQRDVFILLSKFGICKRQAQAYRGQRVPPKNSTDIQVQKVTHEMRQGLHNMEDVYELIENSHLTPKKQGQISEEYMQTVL
Sequence of Estrogen receptor (Homo sapiens) (P03372 whole entry, looked up): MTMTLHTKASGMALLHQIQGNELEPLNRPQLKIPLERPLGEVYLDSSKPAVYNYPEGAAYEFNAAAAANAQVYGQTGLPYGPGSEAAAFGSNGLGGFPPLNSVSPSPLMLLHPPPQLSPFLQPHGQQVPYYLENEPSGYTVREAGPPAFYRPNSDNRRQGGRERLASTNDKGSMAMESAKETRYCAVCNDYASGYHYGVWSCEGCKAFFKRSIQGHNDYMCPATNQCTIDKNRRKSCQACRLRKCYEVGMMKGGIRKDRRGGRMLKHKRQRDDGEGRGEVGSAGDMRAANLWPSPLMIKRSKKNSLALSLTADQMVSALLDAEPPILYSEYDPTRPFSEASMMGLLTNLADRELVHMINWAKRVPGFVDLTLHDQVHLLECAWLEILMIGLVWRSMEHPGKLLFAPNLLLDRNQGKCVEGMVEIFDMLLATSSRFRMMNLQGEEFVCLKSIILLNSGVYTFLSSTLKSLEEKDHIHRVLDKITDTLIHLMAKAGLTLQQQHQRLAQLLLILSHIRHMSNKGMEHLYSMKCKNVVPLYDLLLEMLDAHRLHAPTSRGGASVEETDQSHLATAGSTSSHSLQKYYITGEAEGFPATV

SMILES	Potency [1]	Potency [2]	Potency [3]	Potency [4]	Potency [5]	outcome [6]	Potency [7]	Potency [8]	outcome [9]	Potency [10]	Potency [11]	Potency [12]	Potency [13]	Potency [14]	Potency [15]	Potency [16]	Potency [17]	Potency [18]	Potency [19]
O=C(O)CC(=O)O	inactive	inactive	inactive	inactive	inactive	inactive	inactive	inactive	inactive	inactive	inactive	inactive	inactive	inactive	inactive	inactive	inactive	inactive	–
CC[N+](CC)(CC)Cc1ccccc1	inactive	inactive	inactive	inactive	inactive	–	–	inactive	inactive	inactive	inactive	inactive	–	inactive	inactive	inactive	inactive	inactive	inactive
CCc1cccc(CC)c1N(COC)C(=O)CS(=O)(=O)O	inactive	inactive	inactive	inactive	inactive	inactive	–	–	inactive	inactive	inactive	inactive	–	inactive	inactive	inactive	inactive	inactive	inactive
Clc1ccc(C(c2ccccc2Cl)C(Cl)Cl)cc1 (centres undefined)	inactive	19.3 µM (active)	inactive	48.6 µM (active)	inactive	inactive	inactive	–	–	3.44 µM (active)	–	–	inactive	inactive	inactive	inactive	inactive	inactive	–
